Six1-Eya2 blk – Six1/Eya2 interaction inhibition | AlphaScreen GST-Six1/His-Eya2 binding, biochemical; active compounds read low | actives 0.56% (n = 360,000) | Q15475+O00167 | activity change, % (test concentration not listed); in the data active = activity change below about -65%; inconclusive = mostly about -30% to -63%
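AlphaScreen luminescence read after one hour at 37 °C in darkness. Pin-transferred compounds met GST-Six1 and His-Eya2 protein (5X stock 250 nM/500 nM) plus glutathione donor and Ni-chelate acceptor beads (5X, 50 ug/mL).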
Gal4-VP16 FLuc – counter-screen for ROR gamma inhibitors: Gal4-VP16 reporter; AID 2546; Potency, µM (top dose mostly 53.6 µM), for inactives: at the top dose activity, negative = inhibition, usual class: inhibitors; Drosophila S2 Gal4-VP16 UAS-luciferase, luminescence, 20 h; actives 3.5% (n = 310,000);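 note: Gal4-VP16 expression switched on by copper sulfate through the metallothionein promoter; potency is the fitted concentration of half-maximal effect; nearly all actives have a fitted effect of over 50% in size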
PKM2 act – activators of human pyruvate kinase M2. purified PKM2, Kinase-Glo ATP luminescence, activation; response scale: 0% is enzyme alone, no compound. Potency, µM (highest dose often 57.5 µM), for the others: top-dose activation, usual class: activators. actives 0.34% (n = 260,000); note: potency is the fitted concentration of half-maximal effect; nearly all actives have a fitted effect of over 55% in size
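Purified hPK-M2 (>95%) run at intermediate activity with 0.1 mM ADP and 0.5 mM PEP in 50 mM imidazole pH 7.2, KCl, MgCl2; 1 h room temperature. ATP formed read by Kinase-Glo luminescence; normalized to uninhibited and no-enzyme controls.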
RORgamma inh – blocks mouse ROR gamma transcriptional activity. Drosophila S2 Gal4-RORgamma UAS-luciferase reporter, 20 h. Potency, µM (series often up to 53.6 µM), for the others: top-dose activity change, negative = inhibition, usual class: inhibitors. AID 2551. actives 5.4% (n = 310,000); note: potency is the fitted concentration of half-maximal effect; nearly all actives have a fitted effect of over 60% in size
Target sequence (P51450 whole entry, looked up, the tested form may be a part): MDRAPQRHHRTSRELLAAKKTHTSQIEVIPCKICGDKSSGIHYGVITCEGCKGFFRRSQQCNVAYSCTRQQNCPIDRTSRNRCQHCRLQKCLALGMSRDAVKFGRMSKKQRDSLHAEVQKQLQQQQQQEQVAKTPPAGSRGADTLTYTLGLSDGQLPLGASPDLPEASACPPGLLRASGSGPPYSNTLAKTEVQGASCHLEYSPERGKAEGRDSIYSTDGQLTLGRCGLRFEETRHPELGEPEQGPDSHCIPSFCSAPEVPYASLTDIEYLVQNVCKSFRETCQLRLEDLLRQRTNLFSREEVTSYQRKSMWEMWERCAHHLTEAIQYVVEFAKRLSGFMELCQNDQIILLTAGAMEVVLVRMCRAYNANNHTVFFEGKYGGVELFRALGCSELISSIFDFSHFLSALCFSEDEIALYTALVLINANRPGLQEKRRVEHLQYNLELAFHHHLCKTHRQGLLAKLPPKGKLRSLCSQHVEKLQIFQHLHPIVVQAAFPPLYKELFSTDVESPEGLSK
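Luciferase reporter read in Schneider cells carrying Gal4-RORγ (mouse) and UAS-Photinus luciferase; cells given compound 1 h before 700 uM copper sulfate induction, then incubated 20 h at ambient temperature.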
CtBP-E1A blk – CtBP/E1A binding inhibition. AlphaScreen GST-E1A/His-CtBP binding, 1536-well; active compounds read low. activity change, % (test concentration not listed). actives 0.49% (n = 340,000). AID 651724; in the data active = activity change below about -65%; inconclusive = mostly about -30% to -63%
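GST-E1A and His-tagged CtBP (125 nM each as 5X stock) were preincubated with pin-transferred compound for 2 h at 37 °C in the dark, then glutathione donor and nickel acceptor beads were added for 1 h before AlphaScreen reading.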
* marks the source's active call; other numbers are inactive results; u = inconclusive; x = no result given; ! = not confirmed by another sample. Shown are actives, neighbours in structure and some others; about 5.6% of the full set was active somewhere. Unless noted, calls come from the whole dose curve; as a rule, active = well fitted curve in the direction sought with a large enough effect; inconclusive = small, poorly fitted or top-dose-only effect, or another doubt; inactive = no such curve, though single readings can be large; an effect the other way counts as inactive or inconclusive. % is set by controls: 0 for no effect and ±100 for the full control effect.

SMILES | Six1-Eya2 blk | Gal4-VP16 FLuc | PKM2 act | RORgamma inh | CtBP-E1A blk
CCCOC(=O)c1cccc(NC(=O)c2cccnc2)c1 | -2.1 | 0.4% | -22.4% | 27.0% | -9.1
CCCCCC(=O)NNC(=S)NC(=O)c1ccccc1[N+](=O)[O-] | 2.3 | -10.8% | -6.9% | u | -12.9
O=C(O)c1cccc([N+](=O)[O-])c1 | x | -1.4% | x | -15.1% | x
CCOC(=O)N1C/C(=C\c2ccccc2)C(=O)/C(=C/c2ccccc2)C1 | 3.4 | u | 4.2% | 17.8µM* | x
COc1ccc(NC(=O)c2cnn(-c3ccccc3)c2C)cc1 | 2.7 | -24.7% | -31.9% | u | x
COc1ccccc1-c1nnc(SCC(=O)Nc2ccc(Cl)cc2Cl)o1 | -1.9 | -3.0% | 0.3% | 3.8% | 1.7
CN(Cc1ccccc1)C(=O)c1[nH]cnc1C(=O)Nc1ccccc1F | 1.5 | x | x | x | 6.8
COc1ccc(CN2CSC(=S)N(Cc3ccc(OC)cc3)C2)cc1 | 3.9 | 17.8µM* | -3.9% | 6.31µM* | x
Cc1cccc2cc(CN(CC3CCCO3)C(=O)NC3CCCCC3)c(=O)[nH]c12 (stereo not drawn) | -1.3 | -5.7% | -1.2% | 15.8% | 8.5
Cc1cc([N+](=O)[O-])nn1Cc1ccc(C(=O)N/N=C/c2ccc(O)cc2O)cc1 | -88.5* | -9.0% | 2.5% | u | u
S=c1[nH]nc(-c2cccs2)n1/N=C/c1c(Cl)cccc1Cl | -21.0 | -26.2% | 4.9% | 11.2µM* | 11.3
Cc1c(Cl)cccc1N=c1c([N+](=O)[O-])nn(-c2ccccc2)n1O | -5.4 | -10.0% | -12.7% | -8.3% | -6.3
C#CCOCCOCCOCCNc1nc(N2CCOCC2)nc(N2CCN(C(=O)[C@H](Cc3cc4ccccc4[nH]3)n3cc([C@@H](N)CC(C)C)nn3)CC2)n1 | -0.4 | 4.3% | -3.4% | -24.8% | -0.5
CC(C)CC(=O)/C(=C\c1ccc(Cl)cc1Cl)n1cncn1 | -3.1 | 5.01µM* | u | 4.47µM* | x
CC/C(=N\NC(=O)CNC(=O)/C=C/c1ccc(OC)cc1)c1ccccc1 | 0.4 | 4.1% | -2.1% | 3.1% | -0.1
COc1cccc(CNS(=O)(=O)c2ccc3c(c2)CC(C)N3C(=O)C2CC2)c1 (stereo not drawn) | 0.4 | u | x | -36.4% | 2.9
CCOc1ccc(OCc2ccc(C(=O)NN=Cc3ccc[nH]3)cc2)cc1 | -0.4 | x | x | x | 2.9
Cc1noc(C)c1S(=O)(=O)N(C)C[C@H]1Oc2ccc(NC(=O)CCC(F)(F)F)cc2C(=O)N([C@H](C)CO)C[C@@H]1C | 6.4 | x | x | x | 9.9
C/C(=N\NC(=O)c1ccc(O)cc1O)c1cccnc1 | -6.9 | u | -11.1% | 5.62µM* | -9.2
O=C(O)/C=C/c1cnn(-c2ccccc2)c1 | 1.2 | 14.1µM* | 0.3% | 7.94µM* | 2.2
O=[N+]([O-])c1ccc(/C=C/C2=NN(c3ccccc3)C(c3ccco3)C2)cc1 (stereo not drawn) | -11.9 | 20µM* | -9.5% | u | -7.5
Cc1cccc2nc(-c3cccnc3)c(NCCC(C)C)n12 | -14.4 | u | 3.5% | 8.91µM* | -7.1
Cc1ccc(C(=O)N/N=C\C=C\c2ccc(Br)cc2)cn1 | 1.1 | 2.24µM* | -2.3% | 0.562µM* | x
CCOc1ccc(NC(=S)NC(=O)c2ccco2)cc1 | 8.5 | u | 2.3% | 6.31µM* | x
COc1c(O)ccc(/C=N\NC(=O)c2ccc3c(c2)OCO3)c1[N+](=O)[O-] | -2.4 | u | 0.3% | 10µM* | x
SMILES | Six1-Eya2 blk | Gal4-VP16 FLuc | PKM2 act | RORgamma inh | CtBP-E1A blk
CCN(C(=O)CSc1cc(-c2ccccc2)c2ccc(OC)cc2n1)C1CCS(=O)(=O)C1 (stereo not drawn) | -20.0 | -23.5% | 0.9% | 28.8% | -12.1
Fc1cccc(Cc2noc(CN3CCC(c4ccncc4)CC3)n2)c1 | 3.0 | u | -3.3% | -19.5% | x
CC(C)(C)NS(=O)(=O)c1ccc2c(c1)oc(=O)c1cc(S(=O)(=O)NC(C)(C)C)ccc12 | 1.1 | -24.0% | -15.3% | -15.6% | 1.2
CC(C(=O)c1ccc(-c2ccccc2)cc1)[n+]1ccccc1 (stereo not drawn) | 6.3 | -5.9% | 3.3% | u | -1.7
C=CCc1c(C)nc(C)nc1N/N=C/c1ccccc1 | -9.1 | 1.58µM* | 9.6% | 10µM* | 0.2
Cc1ccccc1-c1cnc(C(O)c2cc(Cl)cc(Cl)c2)[nH]1 (stereo not drawn) | -11.8 | x | x | x | -8.5
CC1=NN(C(=O)COc2ccccc2C)C(O)(c2ccc(Cl)cc2)C1 (stereo not drawn) | -3.1 | 7.94µM* | -9.9% | 14.1µM* | 2.6
COc1ccc(CN(C)C(=O)C2CCN(S(=O)(=O)c3cccs3)CC2)cc1F | 1.3 | x | x | x | 9.8
O=C(CSc1nc2ccccc2s1)NNC(=S)Nc1ccccc1 | -2.3 | 4.47µM* | 0.1% | 1µM* | 5.7
Cc1ccc(-n2c(-c3ccc(Br)cc3)n[nH]c2=S)c(C)c1 | -13.3 | x | x | x | -0.6
CCCCNC(=S)NNC(=O)c1cc(C2CC2)nc2ccccc12 | -6.3 | u | 1.6% | 6.31µM* | 8.7
CNC(=S)NNC(=O)c1ccccc1Br | -10.2 | u | -5.0% | 12.6µM* | -23.6
O=C1c2cccc3cccc(c23)C(=O)N1OS(=O)(=O)c1ccccc1 | -70.9* | -11.5% | -5.6% | -20.5% | -13.5
CCN(CC)S(=O)(=O)c1cccc(-c2n[nH]c(=S)n2/N=C/c2ccc(OC)cc2)c1 | -9.2 | -10.0% | -10.4% | u | 4.9
CC(=O)C(/C=N/c1cc(-c2ccc(C)cc2)nn1-c1ccccc1)=C(\C)O | -7.7 | 22.4µM* | -18.0% | u | -18.4
C[C@H](CO)N1C[C@H](C)[C@@H](CN(C)Cc2ccc3c(c2)OCO3)Oc2ccc(NS(C)(=O)=O)cc2C1=O | 0.4 | x | x | x | 4.8
O=C(/C=C/c1ccc(F)cc1)N1CCc2ccccc2C1 | -0.3 | x | x | x | 2.6
CCOC(=O)C(Sc1nnc2c3ccccc3n(CC)c2n1)C(=O)OCC | u | u | 0.1% | -31.9% | -71.8*
COc1ccc(C(=O)O/N=C(\N)c2ccccc2)c(OC)c1 | -2.1 | 8.91µM* | -8.5% | 4.47µM* | x
C/C(=N\NC(=O)c1cccc2ccccc12)c1cccs1 | 0.7 | 20.6% | 1.9% | -13.3% | -2.0
O=C(OCC(=O)N1CCCC1=O)c1nc(Cl)c(Cl)c(Cl)c1Cl | -8.6 | u | 1.6% | u | 6.3
CC(OC(=O)c1cc(=O)[nH]c2ccccc12)C(=O)Nc1ccccc1F (stereo not drawn) | -3.5 | x | x | x | 13.7
O=C(/C=C\Nc1ccccc1Br)c1ccc2c(c1)OCO2 | -13.3 | u | -9.3% | 5.01µM* | -4.2
